Screening results as filed in PubChem.
This is a sample that favours compounds with a hit; in the whole collection about 1.1% have one here.
UCHL1 block: inhibitors of human UCHL1 deubiquitinase | 47,000 tested, 0.2% active | purified UCHL1, Ub-rhodamine cleavage fluorescence | Ubiquitin carboxyl-terminal hydrolase isozyme L1 (Homo sapiens), P09936 | inhibition, % at 20 µM
USP7 inh: inhibitors of human USP7 deubiquitinase; purified USP7, Ub-rhodamine cleavage fluorescence; inhibition, % at 20 µM; 47,000 tested, 0.3% active; AID 1645854, 2021
OTUD3 block: inhibitors of human OTUD3 deubiquitinase | purified OTUD3, Ub-rhodamine fluorescence, 2 h | inhibition, % at 25 µM | 47,000 tested, 0.7% active | AID 1645858, 2021
Each line names hits and unclear results; the compound was inactive in the other large screens. Rule as the data show it: active = inhibition above about 30%; inactive = the rest.

COc1cc2c(cc1OC)-c1cc(NCC(C)C)nc(=O)n1CC2	none
CNc1nc2c(c(=O)n1C)CN(C(=O)Nc1ccc(C(C)(C)C)cc1)CC2	none
CCOc1ccc2c(c1)c(=O)c(C(=O)c1ccc(F)cc1)cn2CC(=O)Nc1ccc(F)cc1	UCHL1 block 30, USP7 inh 47
Cc1cccc(C)c1NC(=O)CCc1nc(CSc2nc3ccccc3o2)no1	none
COc1cc(NC(=O)c2ccc3c(c2)OCO3)ccc1-c1cc2ccccc2oc1=O	OTUD3 block 55
CN(Cc1ccccc1)S(=O)(=O)c1ccc(NC(=O)c2ccc(Cl)cc2)cc1	none
Cc1ccc(CNC(=O)CCCCCn2c(=O)c3sccc3n(CC(=O)c3ccc(Cl)cc3)c2=O)cc1	none
O=C(c1cnc2[nH][nH]c(=O)c2c1)c1cc(Cl)cc(Cl)c1O	UCHL1 block 62, USP7 inh 79, OTUD3 block 71
CNc1nc2c(c(=O)n1C)CN(C(=O)Nc1cccc3ccccc13)CC2	OTUD3 block 59
CC(C)n1ncc2[nH]c(-c3ccc(N4CCN(C(=O)NCC(=O)O)CC4)cc3)nc21	none
CCOC(=O)c1noc2ncn(Cc3ccc(F)cc3)c(=O)c12	none
O=C(CN1CCN(c2cccc(Cl)c2)CC1)Nc1nnc(C(F)(F)F)s1	none
O=C1c2ccccc2C(=O)c2c(O)c(O)cc(O)c21	UCHL1 block 45
Cc1ccccc1NC(=O)CNc1ccc(C#N)cc1	none
COc1ccc(NC(=O)Cn2cc(C(=O)c3ccc(C)cc3)c(=O)c3ccccc32)cc1	none
O=C(CCCC(=O)N1CC[C@H]2NCCCCC[C@H]21)Nc1ccccn1	none
Cc1cc(NC(=O)c2ccccc2F)ccc1-c1cc2ccccc2oc1=O	none
CCOc1ccccc1NC(=O)COC(=O)C(c1ccccc1)c1ccccc1	OTUD3 block 34
Cc1nc(N2CCCCC2)ncc1-c1cc(=O)[nH]c(N2CCC(Cc3ccccc3)CC2)n1	none
O=S(=O)(c1ccccc1Cl)N1CCN(c2ccc3nnc(-c4ccco4)n3n2)CC1	UCHL1 block 40, USP7 inh 34
Cc1cc(C)c(NC(=O)COC(=O)C(c2ccccc2)c2ccccc2)c(C)c1	none
Clc1ccc2c(Nc3ccc4c(c3)OCO4)ccnc2c1	none
c1cc(-c2noc([C@@H]3CCCN3C3CCOCC3)n2)cc(N2CCCC2)n1	none
COc1ccc(CN2CC[C@@H]3Oc4ccccc4S(=O)(=O)N(C)[C@H]3CC2)cc1	none
N#Cc1cccc(NC(=O)Cn2cccc(-c3nc(-c4ccccc4)no3)c2=O)c1	none
CN1C(=O)c2ccccc2C(C(=O)Nc2nc3ccccc3s2)C1c1cccs1 (stereo not given)	none
COc1cc(NC(=O)Cn2cc(C(=O)c3ccccc3)c(=O)c3cc(Cl)ccc32)cc(OC)c1	USP7 inh 51
CC(C)OC(=O)c1cc2c(ccn2-c2ccc(F)cc2)n1CC(=O)NC1CCCCC1	OTUD3 block 47
O=C(CCCn1c(=O)c2sccc2n(CC(=O)NCCC2=CCCCC2)c1=O)NCc1ccc2c(c1)OCO2	none
CCN1CCN(C(=O)Cn2cccc2-c2nnc(-c3ccccc3)o2)CC1	none
N#Cc1cccc(NC(=O)Nc2cccn(Cc3ccccc3F)c2=O)c1	UCHL1 block 35, OTUD3 block 84
COc1cc2c(cc1OC)-c1cc(NCc3cc(OC)c(OC)c(OC)c3)nc(=O)n1CC2	OTUD3 block 41
COC(=O)c1cc2c(ccn2-c2ccc(F)cc2)n1CC(=O)NC1CCCCC1	none
CCN1CCN(CC2CCN(S(=O)(=O)c3cc(F)cc(F)c3)CC2)CC1	none
c1ccc(-c2cc(N3CCC4(CC3)OCCO4)nc(-c3ccncc3)n2)cc1	none
O=C(c1cnc2oc3ccccc3c2c1)c1ccccc1O	none
CCOc1ccc2c(c1)c(=O)c(C(=O)c1ccc(C)cc1)cn2CC(=O)Nc1ccc(OC)c(OC)c1	OTUD3 block 36
Cc1cc(C)c(NC(=O)Cn2c(=O)n(CCC(=O)NCc3ccc4c(c3)OCO4)c(=O)c3sccc32)c(C)c1	USP7 inh 30, OTUD3 block 34
COc1ccccc1NC(=O)Cn1cc(C(=O)c2ccc(C)cc2)c(=O)c2cc(Cl)ccc21	none
Cc1sc2ccn(C)c(=O)c2c1C(=O)NC1CCCC1	none
O=C(Nc1ccc(F)cc1)NC1CCCc2ccccc21 (stereo not given)	none
COc1ccc(NC(=O)Cn2cc(C(=O)c3ccc(F)cc3)c(=O)c3cc(C)ccc32)cc1	none
c1ccc2c(c1)NC1(CCN(Cc3ccc4ncccc4c3)CC1)N1CCN=C21	none
Cc1ccc(C)c(NC(=O)CCc2nc(CSc3nc4ccccc4o3)no2)c1	OTUD3 block 39
N#Cc1ccc(NC(=O)Nc2cccn(Cc3ccccc3Br)c2=O)cc1	OTUD3 block 45
Cc1cc(O)cc2c1C(=O)c1c(O)ccc(O)c1C2=O	none
